Several values for one entry are separate records, joined by “and”; a condition that tells them apart may be missing. Equal entries are not always repeated. More than one record can exist for a structure, and the calls need not agree. Activity calls are given as the source filed them. The calls were made as follows: active = hit-call score of the fitted dose curve at least 0.9, where 1 is the maximum; inactive = score below 0.9.
Tests used:
[1] = read-out: Monocyte Chemoattractant Protein-1 (MCP1), CCL2 (gene 6347); test: BSK_LPS_MCP1: BioMAP Diversity Plus: LPS Assay for Monocyte Chemoattractant Protein-1 (MCP1) Biomarker Activity (AID 2283081); conditions: primary human HUVEC with PBMC; actives raise or lower the signal
Procedure, shortened: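 Human endothelial–PBMC co-cultures were dosed with chemical, then LPS-driven MCP-1 levels were quantified by ELISA at 24 h. Activity in either direction was fitted versus DMSO negative control.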

[2] = BSK_LPS_PGE2: BioMAP Diversity Plus: LPS Assay for Prostaglandin E2 (PGE2) Biomarker Activity (AID 2283082); conditions: primary human HUVEC with PBMC; actives raise or lower the signal;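 as to AC50: secreted prostaglandin E2 measured by ELISA in LPS-stimulated co-culture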
Procedure, shortened: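 PGE2 release measured by ELISA in an LPS-activated co-culture of human umbilical vein endothelial cells and peripheral blood mononuclear cells, read at 24 h post-dosing. DMSO served as baseline for bidirectional curve fitting.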

[3] = read-out: Macrophage colony-stimulating factor (MCSF), CSF1 (gene 1435); test: BSK_LPS_MCSF: BioMAP Diversity Plus: LPS Assay for Macrophage colony-stimulating factor (MCSF) Biomarker Activity (AID 2283083); conditions: primary human HUVEC with PBMC; actives raise or lower the signal
Procedure, shortened: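 ELISA readout of M-CSF after 24 h compound exposure in a human endothelial/PBMC co-culture. Activity, in either direction, is fitted relative to DMSO vehicle.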

[4] = read-out: Tissue Factor, F3 (gene 2152); test: BSK_LPS_TissueFactor: BioMAP Diversity Plus: LPS Assay for Tissue Factor Biomarker Activity (AID 2283084); conditions: primary human HUVEC with PBMC; actives raise or lower the signal
Procedure, shortened: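 ELISA signal for cell-surface Tissue Factor (CD142) was read 24 h after compound dosing of an LPS-stimulated human endothelial–PBMC primary co-culture. Gain or loss of signal was scored relative to DMSO.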

[5] = read-out: Tumor necrosis factor (Homo sapiens) (UniProt P01375); test: BSK_LPS_TNFa: BioMAP Diversity Plus: LPS Assay for Tumour Necrosis Factor alpha (TNFa) Biomarker Activity (AID 2283085); conditions: primary human HUVEC with PBMC; actives raise or lower the signal;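 as to AC50: TNFa protein level quantified by ELISA in the co-culture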
Procedure, shortened: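 TNFa was quantified by ELISA in LPS-activated co-cultures of human endothelial cells and PBMC, 24 h post-dosing. Both increases and decreases versus DMSO were fitted.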

[6] = read-out: Vascular cell adhesion molecule 1 (VCAM1), VCAM1 (gene 7412); test: BSK_LPS_VCAM1: BioMAP Diversity Plus: LPS Assay for Vascular cell adhesion molecule 1 (VCAM1) Biomarker Activity (AID 2283086); conditions: primary human HUVEC with PBMC; actives raise or lower the signal
Procedure, shortened: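 VCAM-1 quantified by ELISA in an LPS-activated co-culture of human endothelial cells and peripheral blood mononuclear cells, read 24 h post-treatment. Fitted in both directions versus DMSO; parallel SRB staining flags overt cytotoxicity.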

[7] = read-out: CD38, CD38 (gene 952); test: BSK_SAg_CD38: BioMAP Diversity Plus: SAg Assay for CD38 Biomarker Activity (AID 2283087); conditions: primary human HUVEC with PBMC; actives raise or lower the signal
Procedure, shortened: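 CD38 quantified by ELISA (fluorescence) in a superantigen-activated endothelial cell–PBMC co-culture at 24 h post-dose. Activity fitted in both directions relative to DMSO; parallel SRB and Alamar Blue cytotoxicity read-outs.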

[8] = read-out: CD40, CD40 (gene 958); test: BSK_SAg_CD40: BioMAP Diversity Plus: SAg Assay for CD40 Biomarker Activity (AID 2283088); conditions: primary human HUVEC with PBMC; actives raise or lower the signal
Procedure, shortened: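 Compounds were dosed onto a human primary endothelial–PBMC co-culture, and after 24 h CD40 was quantified by ELISA using a fluorescence signal. Activity in either direction was fitted relative to DMSO.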

[9] = read-out: CD69, CD69 (gene 969); test: BSK_SAg_CD69: BioMAP Diversity Plus: SAg Assay for CD69 Biomarker Activity (AID 2283089); conditions: primary human HUVEC with PBMC; actives raise or lower the signal;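 as to AC50: cell surface CD69 protein quantified by ELISA with fluorescence detection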
Procedure, shortened: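 HUVEC co-cultured with PBMC were dosed with chemical, and CD69 was measured by ELISA with fluorescence read-out 24 h later. Bidirectional curve fitting used DMSO as negative control and activity baseline.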

[10] = read-out: Monocyte Chemoattractant Protein-1 (MCP1), CCL2 (gene 6347); test: BSK_SAg_MCP1: BioMAP Diversity Plus: SAg Assay for Monocyte Chemoattractant Protein-1 (MCP1) Biomarker Activity (AID 2283090); conditions: primary human HUVEC with PBMC; actives raise or lower the signal
Procedure, shortened: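 Values derive from bidirectional fitting of ELISA-measured MCP1 against DMSO controls. Readings were taken 24 h after dosing human vascular endothelial cells co-cultured with peripheral blood mononuclear cells under superantigen stimulation.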

[11] = read-out: E-selectin (Homo sapiens) (UniProt P16581); test: BSK_SAg_Eselectin: BioMAP Diversity Plus: SAg Assay for Eselectin Biomarker Activity (AID 2283091); conditions: primary human HUVEC with PBMC; actives raise or lower the signal
Procedure, shortened: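 Co-culture: HUVEC + PBMC. Dose compound; 24 h. ELISA for E-selectin. Bidirectional fit vs DMSO.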

[12] = read-out: Monokine induced gamma interferon (MIG), CXCL9 (gene 4283); test: BSK_SAg_MIG: BioMAP Diversity Plus: SAg Assay for Monokine induced gamma interferon (MIG) Biomarker Activity (AID 2283092); conditions: primary human HUVEC with PBMC; actives raise or lower the signal
Procedure, shortened: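 HUVEC plus human PBMC co-culture, chemicals dosed and MIG (CXCL9) quantified by ELISA at 24 h. Bidirectional curve fitting against DMSO as negative control and baseline, so both gain and loss of signal count as activity.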

[13] = BSK_SAg_PBMCCytotoxicity: PBMC Cytotoxicity Assessment in the BioMAP Diversity Plus: SAg Assay (AID 2283093); conditions: primary human HUVEC with PBMC;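 also: fitted both ways against DMSO so a hit may be loss or gain of signal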
Procedure, shortened: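 PBMC viability by Alamar Blue reduction, fluorescence read at 546/580 nm after 6 h dye exposure. Cells were dosed 1 h before SEB plus TSST-1 activation (20 ng/mL final each), then held 90 h; endothelial/PBMC human co-culture.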

[14] = read-out: Interleukin-8 (IL8), CXCL8 (gene 3576); test: BSK_SAg_IL8: BioMAP Diversity Plus: SAg Assay for Interleukin-8 (IL8) Biomarker Activity (AID 2283094); conditions: primary human HUVEC with PBMC; actives raise or lower the signal
Procedure, shortened: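 ELISA readout of IL-8 from a superantigen-activated endothelial/PBMC primary human co-culture, taken 24 h post-dosing and fitted in both directions against DMSO; parallel SRB total-protein staining flags overt cytotoxicity.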

[15] = BSK_SAg_Proliferation: Cell Proliferation Assessment in the BioMAP Diversity Plus: SAg Assay (AID 2283095); conditions: primary human HUVEC with PBMC;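 also: relative cell number as total protein by SRB absorbance in sub-confluent culture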
Procedure, shortened: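 Relative cell number in the endothelial cell/PBMC co-culture was quantified at 96 h by SRB staining (0.1% SRB, 10% TCA fixation, read at 560 nm). Curves were fitted in both directions relative to DMSO baseline.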

[16] = BSK_SAg_SRB: Viability Assessment in the BioMAP Diversity Plus: SAg Assay (AID 2283096); conditions: primary human HUVEC with PBMC;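 also: cells read one day after compound addition; hits may be either gain or loss of signal compared with DMSO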
Procedure, shortened: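 Compounds were added to a human vascular co-culture of umbilical vein endothelium and PBMC. After 24 h, parallel cultures were fixed with 10% TCA, stained with 0.1% sulforhodamine B and read at 560 nm. Gain or loss of signal was fitted relative to DMSO.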

Measured: AC50

Sequence of E-selectin (Homo sapiens) (P16581 whole entry, looked up): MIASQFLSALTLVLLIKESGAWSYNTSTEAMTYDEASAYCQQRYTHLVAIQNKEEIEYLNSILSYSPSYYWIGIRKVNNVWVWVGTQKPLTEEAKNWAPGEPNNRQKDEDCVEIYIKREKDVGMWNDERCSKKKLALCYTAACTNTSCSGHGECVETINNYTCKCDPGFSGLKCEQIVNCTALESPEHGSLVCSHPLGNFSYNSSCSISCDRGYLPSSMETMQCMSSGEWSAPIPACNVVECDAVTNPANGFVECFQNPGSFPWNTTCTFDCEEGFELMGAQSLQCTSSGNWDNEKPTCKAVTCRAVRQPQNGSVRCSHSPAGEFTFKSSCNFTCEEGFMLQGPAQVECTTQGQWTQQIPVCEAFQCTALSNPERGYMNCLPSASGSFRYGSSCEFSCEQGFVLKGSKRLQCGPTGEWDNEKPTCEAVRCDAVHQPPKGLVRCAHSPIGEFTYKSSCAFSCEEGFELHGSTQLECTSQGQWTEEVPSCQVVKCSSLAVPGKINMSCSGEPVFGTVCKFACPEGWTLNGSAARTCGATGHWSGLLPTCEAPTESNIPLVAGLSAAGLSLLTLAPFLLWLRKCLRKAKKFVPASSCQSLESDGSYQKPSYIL
Sequence of Tumor necrosis factor (Homo sapiens) (P01375 whole entry, looked up): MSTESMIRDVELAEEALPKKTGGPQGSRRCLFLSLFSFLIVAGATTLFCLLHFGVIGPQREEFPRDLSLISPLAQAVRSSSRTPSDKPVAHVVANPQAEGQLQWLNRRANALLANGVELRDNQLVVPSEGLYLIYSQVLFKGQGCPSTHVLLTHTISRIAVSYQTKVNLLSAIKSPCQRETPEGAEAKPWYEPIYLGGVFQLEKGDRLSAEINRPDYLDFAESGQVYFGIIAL

O=C(O)C(F)(F)C(F)(F)C(F)(F)C(F)(F)C(F)(F)C(F)(F)C(F)(F)C(F)(F)Cl
active: [2] 21.9 µM and 22 µM | [3] 19.4 µM | [6] 30 µM | [7] 50.4 µM and 30 µM | [8] 38.2 µM and 45.9 µM | [9] 30 µM and 45 µM | [10] 45.9 µM and 50.4 µM | [14] 48.8 µM and 50.1 µM | [15] 54.5 µM | [16] 48.1 µM and 45.1 µM
inactive: [1] | [3] | [4] | [5] | [6] | [11] | [12] | [13] | [15]

O=C(O)C(F)(OC(F)(F)C(F)(OC(F)(F)C(F)(F)C(F)(F)F)C(F)(F)F)C(F)(F)F (stereo unspecified)
inactive: [1] | [2] | [3] | [4] | [5] | [6] | [7] | [8] | [10] | [11] | [12] | [13] | [14] | [15] | [16]

C=CC/C=C/C/C=C/C/C=C/C
inactive: [1] | [2] | [3] | [4] | [6] | [7] | [8] | [9] | [10] | [11] | [12] | [13] | [14] | [15] | [16]
active: [5] 0.628 µM

CCCCC(CC)COP(=O)(O)OCC(CC)CCCC (stereo unspecified)
inactive: [1] | [2] | [3] | [4] | [5] | [6] | [7] | [8] | [9] | [10] | [11] | [12] | [13] | [14] | [15] | [16]

FC(F)(F)C(F)(F)C(F)(F)N(C(F)(F)C(F)(F)C(F)(F)F)C(F)(F)C(F)(F)C(F)(F)F
inactive: [1] | [2] | [3] | [4] | [5] | [6] | [7] | [8] | [9] | [11] | [12] | [13] | [14] | [15] | [16]

From PubChem BioAssay (EPA / NIEHS)
